# Results taken from publication PMC12136788.
# Numbering of substitutions follows the chain as printed. Over roughly 24,000 sequences, “enrichment r” has its median near 0.99; the highest 2% begin near 3.7. The entries come from a sample that favours the highest values as a whole.
# T1: UNK ZnF1-3 (human, UniProt Q9C0B0 31-174)
# T1 sequence: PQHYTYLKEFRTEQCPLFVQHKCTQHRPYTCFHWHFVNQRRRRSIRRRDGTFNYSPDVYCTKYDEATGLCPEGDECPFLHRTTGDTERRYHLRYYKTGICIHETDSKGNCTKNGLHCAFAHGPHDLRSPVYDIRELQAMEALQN
# B1: chr6:74304526:74304527:-_ENSG00000119899_ENST00000355773|hu_hu|motif|central (ssRNA)
# RNA: GGGAGUUCUACAGUCCGACGAUCUAAUUAAGCAAAGGUAUCAGGAGGUCUGUUUCAGCUCAUUCCCUUUAGUAUGGCCCGGAAAAAUCAACAGAACUGUCCUACUUCAUGUUGCCCGACUAGCAGGCAGGUAUGUGAACCUAACAACAGAGGAUUGAGCAUCA
# B2: 6859137_6859426_438_3pUTR_ENSG00000089693_ENST00000435120|human|control|control (ssRNA)
# RNA: GGGAGUUCUACAGUCCGACGAUCGUCUGAAUCCCGAACAGUCCUCCGUGUCUCCCGGAUCCCGCCUGGUGCCGAGCGCAUCUCUGAUGUCUCUUGGUAGACCUUGGGGGCACCAUCACCCGUAUUGGAGUAGGAGAUGACAGUCAACAGAGGAUUGAGCAUCA
# B3: chr18:35731670:35731671:+_ENSMUSG00000037236_ENSMUST00000166793|perfect_dup|motif|central (ssRNA)
# RNA: GGGAGUUCUACAGUCCGACGAUCUGACCCUGUGAAUCCCUACCGAGAGAUGACUGCUGGAAUGACUUGGACAUUGUAGAACGGUCUCUUGUCUAUUUUAUAGAUCAAAAAAAAAAAAAAAAGUUUUAAAAGAUGGCCAAAAAGCAACAGAGGAUUGAGCAUCA
# B4: chr1:39494564:39494565:+_ENSG00000168653_ENST00000372967|hu_hu|hu_hu_hu_mus_True|28_78 (ssRNA)
# RNA: GGGAGUUCUACAGUCCGACGAUCAUGCAUUCGCCUCAUCGUUUUGUACCGAAGCAAACACUCUACGAAGUCAUCGAACUCUAUCUUGCACUCCUUUUUCGCCCGGGUAUAACCGAUCCCGUGUGCACACUCUAUCCACUCUUUCAACAGAGGAUUGAGCAUCA
# B5: chr7:44244176:44244177:+_ENSG00000106636_ENST00000223369|hu_mus|hu_hu_hu_mus_False|48_48 (ssRNA)
# RNA: GGGAGUUCUACAGUCCGACGAUCACUGUCGCUCCGGACGUAGACAUGGCAAAGAUACUCUUGUUCUUUGACAGAAGCUCUGCUGCCUUUCGAUGAGCGUUCCACAAUCAGUUGACUUGUAAAGGUCAUGAAUUCCUGCACACUCAACAGAGGAUUGAGCAUCA
# B6: chr2:157388114:157388115:+_ENSMUSG00000067786_ENSMUST00000109526|mus_mus|motif|central (ssRNA)
# RNA: GGGAGUUCUACAGUCCGACGAUCUUGGUGGAGGUGGUCCCUGUCUCCAGGAGCUUACAAUCUAGCUGGGGAGACACGGCGGAUGCACACUUAAACCAGUACAAUUAGCGACUACCACAAUAUUGACCACAACUGCUGCGUGAGCAACAGAGGAUUGAGCAUCA
# B7: 158551514_158564203_814_3pUTR_ENSG00000122335_ENST00000367104|human|control|control (ssRNA)
# RNA: GGGAGUUCUACAGUCCGACGAUCCACCCUUCUGAGCAGCUAGACUCUGACUGCUUUCACUAAGAGCCAAAGAUGUAAAAUACUGGAUACACUCAUCUAGCUCUGUUUGAGGUAAGGAAGCCAGCAACUGUCUGAGCUCUUCUUCAACAGAGGAUUGAGCAUCA
# B8: 104620154_104620274_4085_CDS_ENSMUSG00000074994_ENSMUST00000117237|mouse|control|control (ssRNA)
# RNA: GGGAGUUCUACAGUCCGACGAUCACCUCCACUUUCAAUAUUUUCCUCAUCUGUAAAACCUUCUAUUGCAACUGUGUCCUGUCCUUUUGCCAACUGGUCUGAAGGAAGACUAUCAAGUUCGAUGGCUGUGGGGGAUUCUGUGGACAACAGAGGAUUGAGCAUCA
# B9: chr2:120842339:120842340:+_ENSMUSG00000023572_ENSMUST00000060455|mus_mus|motif|central (ssRNA)
# RNA: GGGAGUUCUACAGUCCGACGAUCCUUAAGGACAGAGGCUGCCUUUCUAUCGAGCAAACACCCUGUCAAAGCUCCACUUCGGAAAGCAGACGUUAAAAAAACUUAAAAAAUAAAUAGGUAAAGCAGACACUGGAUCGUGGGUGUCAACAGAGGAUUGAGCAUCA
# B10: chr2:120842339:120842340:+_ENSMUSG00000023572_ENSMUST00000060455|mus_mus|FALSE|FALSE (ssRNA)
# RNA: B9 RNA with G80U, G81A
# B11: 13689013_13692640_988_3pUTR_ENSMUSG00000022684_ENSMUST00000023365|mouse|control|control (ssRNA)
# RNA: GGGAGUUCUACAGUCCGACGAUCCACUCCCAGGGCUCUCACACGCUCCAGCUCCGUGAGGAUGACCCUUCUGUGGCUACUGUUCUCUAUGGUAUAAGGUGCCCUGGAAAACUCUUCUUCUGUCAAAGUUAAAAGCAACCUUCCCAACAGAGGAUUGAGCAUCA
# B12: chr1:185089287:185089288:-_ENSG00000121486_ENST00000367506|hu_hu|FALSE|FALSE (ssRNA)
# RNA: GGGAGUUCUACAGUCCGACGAUCUGACUGGACAUGGCUUUCUGACUGUCCUCCAGUGUAGGUGGGGGUGCUGUACUUUAAAAGGAUAGAUUUAAACUGCAUCAGAGGUGCAUCUGUGCGUACACCCAUUGGGUCAAAAUGAGUCAACAGAGGAUUGAGCAUCA
# B13: chr18:35731670:35731671:+_ENSMUSG00000037236_ENSMUST00000166793|perfect_dup|motif|central (ssRNA)
# RNA: GGGAGUUCUACAGUCCGACGAUCUGACCCUGUGAGUCCCUACUGAGAGAUGACUGCUGGAAUGACUUGGACAUUGUAGAACGGGCUCUUGUCUAUUUUAUAGAUUAAAAAAAAAAAUUUUUUUAAAGACGGCCAAAAAGAAAGCAACAGAGGAUUGAGCAUCA
# B14: chr16:20683585:20683586:+_ENSMUSG00000045983_ENSMUST00000044783|mus_mus|motif|central (ssRNA)
# RNA: GGGAGUUCUACAGUCCGACGAUCUAUUGCUUCUGUUAACAUCUUCAACUUGAAUAACUCUCCAAUAAACUUGAUAUUCCCGGAAGAGCGCCGCCUAGCUAUGUCCCGGGCUUCUUCUAGCUCUUCUUUCAGGCGUCCCCGUUCCAACAGAGGAUUGAGCAUCA
# Target: T1, UNK ZnF1-3
# Assay: nsRBNS (natural sequence RNA bind-n-seq); RBNS binding buffer (assumed for nsRBNS): 25 mM Tris pH 7.5, 150 mM KCl, 3 mM MgCl2, 0.01% Triton X-100, 500 ug/ml BSA, 20 U/ml SUPERase-In, 4 C; UNK is unkempt and MSI1 is Musashi-1; names of the RNAs are library labels; protein concentration not given here; high values mean tight binding
row,Binder,binding signal [enrichment R]
1,B1,0.917
2,B2,0.67
3,B3,3.64
4,B4,0.645
5,B5,0.634
6,B6,1.28
7,B7,0.91
8,B8,0.848
9,B9,3.71
10,B10,5.28
11,B11,0.702
12,B12,0.951
13,B13,3.64
14,B14,0.438
